This note sets out measurements from ChEMBL document CHEMBL3433997, “St. Jude Leishmania screening dataset” (2016).

Structures are written as SMILES.

Format in all cases: functional
Experiment [1] deals with Solute carrier family 2, facilitated glucose transporter member 1 (Homo sapiens) (UniProt P11166). The experiment in a line: ST_JUDE_LEISH: Cytotoxicity at 2uM final concentration against transgenic Leishmania Mexicana promastigotes LmGLUT1 that are glucose transport deficient and complemented with the human glucose transporter GLUT1. Activity is measured by DNA content using SYBR green in vitro.

For experiment [2], the target named is Hexose transporter 1 (Plasmodium falciparum) (UniProt O97467). The experiment in a line: ST_JUDE_LEISH: Cytotoxicity at 2uM final concentration against transgenic Leishmania Mexicana promastigotes LmPfHT that are glucose transport deficient and complemented with the Plasmodium falciparum hexose transporter. Activity is measured by DNA content using SYBR green in vitro.

The target in experiment [3] is Glucose transporter (Leishmania mexicana) (UniProt O61059). The experiment can be described thus: ST_JUDE_LEISH: Cytotoxicity at 2uM final concentration against transgenic Leishmania Mexicana promastigotes LmGT2 that are glucose transport deficient and complemented with the L. Mexicana glucose transporter 2. Activity is measured by DNA content using SYBR green in vitro.

Solute carrier family 2, facilitated glucose transporter member 1 (Homo sapiens), sequence (P11166 whole entry): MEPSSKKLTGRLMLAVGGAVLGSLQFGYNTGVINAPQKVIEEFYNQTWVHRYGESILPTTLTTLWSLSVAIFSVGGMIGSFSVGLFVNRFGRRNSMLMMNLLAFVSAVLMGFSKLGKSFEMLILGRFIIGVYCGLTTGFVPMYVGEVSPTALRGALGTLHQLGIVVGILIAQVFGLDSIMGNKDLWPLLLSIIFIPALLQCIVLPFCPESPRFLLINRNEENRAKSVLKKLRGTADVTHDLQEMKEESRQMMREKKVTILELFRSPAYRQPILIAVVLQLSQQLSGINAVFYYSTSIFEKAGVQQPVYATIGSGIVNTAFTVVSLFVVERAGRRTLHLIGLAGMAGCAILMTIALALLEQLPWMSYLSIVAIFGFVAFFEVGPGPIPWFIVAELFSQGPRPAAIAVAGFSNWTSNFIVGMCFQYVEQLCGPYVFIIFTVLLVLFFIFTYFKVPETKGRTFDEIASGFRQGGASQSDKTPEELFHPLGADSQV

With `N#Cc1ccc(CN2CCC(Oc3ccc(NC(=O)c4ccco4)cc3Cl)C2)cc1` (configuration not stated), the inhibition is 3.53% in experiment [1], 0.89% in experiment [2] and -0.68% in experiment [3].
The like results for `Cc1ccc(Nc2nc(C)cc(NC3CC3)n2)cc1` were, in that order, 8.73%, 6.75% and 7%.
For `O=C(Nc1cc2cc(-c3ccc(CN4CCCCC4)cc3)ccc2n2cnnc12)NC1CCCC1`, the inhibition in experiment [1] was 22.1%; in experiment [2] it was 6.44%; in experiment [3], 3.67%.
For `O=C(Nc1cccc(-c2cccc(-c3nc4ccccc4[nH]3)c2)c1)c1ccoc1` the same measures were 7.02%, 5.63% and 3.82%.
